Reference: PubChem BioAssay (NCATS)
Results filed as inconclusive are left out. Entries that show only a call come without a potency. Values without a mark were called inactive. Calls of active or inactive are those of the source. Calls come from the whole dose curve; as a rule, active = well fitted curve in the direction sought with a large enough effect; inconclusive = small, poorly fitted or top-dose-only effect, or another doubt; inactive = no such curve, though single readings can be large; an effect the other way counts as inactive or inconclusive.

Tests used:
[1] = target: Cellular tumor antigen p53 (Homo sapiens) (UniProt P04637); experiment: Primary qHTS for small molecule compounds that upregulate eGFP-tagged delta133p53alpha (in N-terminal) cells. (AID 2060322); conditions: NCI-H358 eGFP-delta133p53alpha fluorescence, 24 h; activation: stronger effect = higher value; note: nearly all actives have a fitted effect of over 75% in size; note: potency is the fitted concentration of half-maximal effect;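 for activation: cells pre-induced with doxycycline then dosed without doxycycline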
In short: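 NCI-H358 cells pre-induced 24 h with 10 ng/ml doxycycline for eGFP-delta133p53alpha, plated dox-free and exposed 24 h at 37C to titrated compounds. Fixed, Hoechst-stained; gated GFP peak intensity by laser scanning cytometry, normalized to DMSO (0%) and 57.5 uM 5-azacytidine (100%).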

[2] = target: Aldehyde dehydrogenase, mitochondrial (Homo sapiens) (UniProt P05091); experiment: qHTS for Inhibitors of the Aldehyde Dehydrogenase Family (ALDH2) Primary screen (AID 2061308); conditions: ALDH2 enzyme inhibition qHTS, 1536-well; series mostly up to 56 µM; note: nearly all actives have a fitted effect of over 55% in size
[3] = target: Retinaldehyde dehydrogenase 3 (Homo sapiens) (UniProt P47895); experiment: qHTS for Inhibitors of the Aldehyde Dehydrogenase Family (ALDH1A3) Primary screen (AID 2061315); conditions: ALDH inhibition qHTS; series mostly up to 56 µM

Cellular tumor antigen p53 (Homo sapiens), sequence (P04637 whole entry, looked up): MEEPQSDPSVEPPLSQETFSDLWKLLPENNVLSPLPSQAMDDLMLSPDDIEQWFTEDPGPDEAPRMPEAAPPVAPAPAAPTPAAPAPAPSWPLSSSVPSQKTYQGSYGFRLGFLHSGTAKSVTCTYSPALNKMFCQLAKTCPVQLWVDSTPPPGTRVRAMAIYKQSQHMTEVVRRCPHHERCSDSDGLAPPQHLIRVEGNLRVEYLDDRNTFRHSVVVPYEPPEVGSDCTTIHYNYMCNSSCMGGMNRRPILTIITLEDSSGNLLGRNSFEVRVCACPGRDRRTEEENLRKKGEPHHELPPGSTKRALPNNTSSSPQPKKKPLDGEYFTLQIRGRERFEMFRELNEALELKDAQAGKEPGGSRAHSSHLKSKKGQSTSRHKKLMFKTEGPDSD

COCC1OC(n2cnc3c(=O)[nH]cnc32)C(O)C1O (stereo unspecified)
activation [1]: 6.11% | Potency [2]: inactive | Potency [3]: inactive

CC(=O)O[C@@H]1C[C@@]23C[C@@]24CC[C@H](O[C@@H]2OC[C@H](O)[C@H](O)[C@H]2O)C(C)(C)[C@@H]4CC[C@H]3[C@]2(C)[C@@H](O)C34O[C@H](C[C@@H](C)[C@@H]3[C@@]12C)[C@@H](C(C)(C)O)O4
Potency [1]: 3.79 µM (active) | Potency [2]: inactive | Potency [3]: inactive

CC1=C2C(=O)C=C(CO)C2C2OC(=O)C(CS(=O)(=O)O)C2C(OC(=O)Cc2ccc(O)cc2)C1 (stereo unspecified)
activation [1]: -22.1% | Potency [2]: inactive | Potency [3]: inactive

CCCC1=CC2=C(CO1)C(=O)C(C)(OC(=O)c1c(C)cc(OC)cc1O)C(O)C2 (stereo unspecified)
activation [1]: -24.4% | Potency [2]: inactive | Potency [3]: inactive

COc1ccc(/C=C\C(=O)O)c(O[C@@H]2O[C@H](CO)[C@@H](O)[C@H](O)[C@H]2O)c1
activation [1]: -7.63% | Potency [2]: inactive | Potency [3]: inactive

C/C=C(\C)C(=O)OC1C(C)C2(O)C3C=C(C)C(=O)C3CC(CO)=CC2C2C(C)(C)C12OC(C)=O (stereo unspecified)
activation [1]: -19.8% | Potency [2]: inactive | Potency [3]: inactive

CC(=O)O[C@@H]1c2c(C)coc2C(=O)[C@@]23O[C@@H]2CC[C@H](C)[C@@]13C
activation [1]: -2.68% | Potency [2]: inactive | Potency [3]: inactive

C[C@@H]1CCC/C=C/[C@H]2CC(=O)C[C@@H]2[C@@H](O)/C=C/C(=O)O1
activation [1]: 9.82% | Potency [2]: inactive | Potency [3]: inactive

C/C(=C/C=C\C=C\Cc1cnco1)[C@@H](O)C(C)(C)C(N)=O
activation [1]: -11.5% | Potency [2]: inactive | Potency [3]: inactive

Cc1ccc(S(=O)(=O)N2CCC[C@H]2c2ccc(F)cc2)cc1
activation [1]: 8.93% | Potency [2]: inactive | Potency [3]: inactive

COc1cc(O[C@@H]2O[C@H](CO)[C@@H](O)[C@H](O)[C@H]2O)c(CCC(=O)OC[C@H]2O[C@@H](Oc3cc(OC)c(C4OC(=O)C(C)(O)C4O)cc3CCC(=O)O)[C@H](O)[C@@H](O)[C@@H]2O)cc1C1OC(=O)C(C)(O)C1O (stereo partly specified)
activation [1]: -6.11% | Potency [2]: inactive | Potency [3]: inactive

CC(C)CNCc1ccc(-c2ccccc2S(=O)(=O)N2CCCC2)cc1
activation [1]: 11.7% | Potency [2]: inactive | Potency [3]: inactive

CC(=O)O[C@@H]1[C@H](O[C@@H]2O[C@@H](CO)[C@H](O)[C@H]2O)[C@@H](O[C@@H]2O[C@@H](C)[C@H](O[C@@H]3OC[C@@H](O)[C@H](O)[C@H]3O)[C@@H](O)[C@H]2O)[C@H](OC(=O)[C@]23CCC(C)(C)C[C@H]2C2=CCC4[C@@]5(C)CC[C@H](O[C@@H]6O[C@H](C(=O)O)[C@@H](O)[C@H](O)[C@H]6O[C@@H]6O[C@H](CO)[C@H](O)[C@H](O)[C@H]6O)[C@@](C)(C=O)C5CC[C@@]4(C)[C@]2(C)CC3)O[C@@H]1C (stereo partly specified)
activation [1]: -13.7% | activity change, negative = inhibition [2]: 4.21% [at 11.2 µM] | activity change, negative = inhibition [3]: 3.44% [at 11.2 µM]

CC(=O)OC1C(c2ccccc2)CCC(c2ccccc2)C1OC(C)=O (stereo unspecified)
activation [1]: 1.53% | Potency [2]: inactive | Potency [3]: inactive

CC(O)C(=O)/C=C/C=C/C(=O)OC1C=C2COC(=O)C2(O)C2(C)CCCC(C)(C)C12 (stereo unspecified)
activation [1]: 10.7% | Potency [2]: inactive | Potency [3]: inactive

COC1CC(O[C@H]2CC[C@@]3(C)C(=CC[C@]4(O)C3[C@H](O)[C@@H](O)[C@]3(C)[C@@H]([C@H](C)O)CC[C@@]34O)C2)OC(C)C1OC1CC(OC)C(OC2CC(OC)C(OC3OC(C)C(OC4OC(CO)C(O)C(O)C4O)C(OC)C3O)C(C)O2)C(C)O1 (stereo partly specified)
activation [1]: -4.58% | Potency [2]: inactive | Potency [3]: inactive

CCCC(=O)Nc1cccc(NC(=O)c2ccccc2Br)c1
activation [1]: -11.7% | Potency [2]: inactive | Potency [3]: inactive

CC(=O)OC/C(=C/C(=O)O)CC[C@@H]1C(C)=CC(=O)[C@@H]2C(C)(C)CCC[C@@]12C
activation [1]: -23.7% | Potency [2]: inactive | Potency [3]: inactive

C=CC(C)(C)c1[nH]c2cc3c(cc2c1CC1NC(=O)C2=CCCN2C1=O)C=CC(C)(C)O3 (stereo unspecified)
activation [1]: -10.7% | Potency [2]: inactive | Potency [3]: inactive

COCC(c1ccc(C(F)(F)F)cc1)N1CCN(C2(C)CCN(C(=O)c3c(C)ncnc3C)CC2)CC1C (stereo unspecified)
activation [1]: 12.4% | Potency [2]: inactive | Potency [3]: inactive

Nc1nc2c(s1)CCN(Cc1ccc(Cl)cc1)CC2
activation [1]: 19.1% | Potency [2]: inactive | Potency [3]: inactive

C=C[C@@](C)(CCC=C(C)C)O[C@@H]1O[C@H](CO[C@@H]2OC[C@H](O)[C@H](O)[C@H]2O)[C@@H](O)[C@H](O)[C@H]1O
activation [1]: -11.5% | Potency [2]: inactive | Potency [3]: inactive
